Data from PubChem BioAssay (NCATS).
Records with an inconclusive call do not appear. Calls of active or inactive are those of the source. Unless noted, calls come from the whole dose curve; as a rule, active = well fitted cell-killing curve with a large enough effect; inconclusive = small, poorly fitted or top-dose-only effect, or effect the other way; inactive = no such curve, though single readings can be large or run the other way.

How the values were obtained:
[1] = Quantitative High-Throughput drug screen in 47 multiple myeloma cell lines against the NCATS MIPE library collection: KMS28PE_JCRB cell viability assay (AID 1918983); note: nearly all actives have a fitted effect of over 35% in size
In short: (§1)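 Plated at 500 cells per well, myeloma lines received MIPE 4.0 compounds by pin tool. Following 48 h culture at 37 °C, CellTiter-Glo luminescence gave viability relative to DMSO and media-only controls.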

[2] = Quantitative High-Throughput drug screen in 47 multiple myeloma cell lines against the NCATS MIPE library collection: L363_DSMZ cell viability assay (AID 1918984); note: nearly all actives have a fitted effect of over 40% in size
In short: as §1

[3] = Quantitative High-Throughput drug screen in 47 multiple myeloma cell lines against the NCATS MIPE library collection: KMS34_JCRB cell viability assay (AID 1918985); note: nearly all actives have a fitted effect of over 40% in size
In short: as §1

[4] = Quantitative High-Throughput drug screen in 47 multiple myeloma cell lines against the NCATS MIPE library collection: OCIMY7_PLB cell viability assay (AID 1918987); note: nearly all actives have a fitted effect of over 65% in size
In short: as §1

[5] = Quantitative High-Throughput drug screen in 47 multiple myeloma cell lines against the NCATS MIPE library collection: OCIMY5_PLB cell viability assay (AID 1918988); note: nearly all actives have a fitted effect of over 65% in size
In short: as §1

[6] = Quantitative High-Throughput drug screen in 47 multiple myeloma cell lines against the NCATS MIPE library collection: OPM1_PLB cell viability assay (AID 1918989); note: nearly all actives have a fitted effect of over 40% in size
In short: as §1

[7] = Quantitative High-Throughput drug screen in 47 multiple myeloma cell lines against the NCATS MIPE library collection: SKMM1_PLB cell viability assay (AID 1919863); details: SKMM1 myeloma viability, CellTiter-Glo ATP, 48 h; viability: stronger effect = lower value; note: nearly all actives have a fitted effect of over 35% in size
In short: as §1

[8] = Quantitative High-Throughput drug screen in 47 multiple myeloma cell lines against the NCATS MIPE library collection: U266_ATCC cell viability assay (AID 1919864); note: nearly all actives have a fitted effect of over 35% in size
In short: as §1

[9] = Quantitative High-Throughput drug screen in 47 multiple myeloma cell lines against the NCATS MIPE library collection: VP6_DJ cell viability assay (AID 1919867); note: nearly all actives have a fitted effect of over 40% in size
In short: as §1

[10] = Quantitative High-Throughput drug screen in 47 multiple myeloma cell lines against the NCATS MIPE library collection: UTMC2_PLB cell viability assay (AID 1919868); details: CellTiter-Glo ATP luminescence, 48 h; viability (% of DMSO control): at 45.8 µM (top of the series) unless noted; note: nearly all actives have a fitted effect of over 55% in size
In short: as §1

[11] = Quantitative High-Throughput drug screen in 47 multiple myeloma cell lines against the NCATS MIPE library collection: PCM6_Riken cell viability assay (AID 1919870); note: nearly all actives have a fitted effect of over 30% in size
In short: as §1

[12] = Quantitative High-Throughput drug screen in 47 multiple myeloma cell lines against the NCATS MIPE library collection: RPMI8226_ATCC cell viability assay (AID 1919871); note: nearly all actives have a fitted effect of over 30% in size
In short: as §1

[13] = Quantitative High-Throughput drug screen in 47 multiple myeloma cell lines against the NCATS MIPE library collection: OPM2_DSMZ cell viability assay (AID 1919872); note: nearly all actives have a fitted effect of over 30% in size
In short: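 Inhibition of cell viability is measured here. Each line was plated at 500 cells per well, treated with MIPE 4.0 drugs, kept 48 hours at 37C, then assayed for ATP content by CellTiter-Glo luminescence.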

[14] = Quantitative High-Throughput drug screen in 47 multiple myeloma cell lines against the NCATS MIPE library collection: KMS11_JCRBsus cell viability assay (AID 1919873); note: nearly all actives have a fitted effect of over 50% in size
In short: as §1

[15] = Quantitative High-Throughput drug screen in 47 multiple myeloma cell lines against the NCATS MIPE library collection: KMS28BM_JCRB cell viability assay (AID 1919874); note: nearly all actives have a fitted effect of over 35% in size
In short: as §1

[16] = qHTS drug screen for cell cycle checkpoint inhibitors in PARPi-resistant BRCA-mutant ovarian cancer cell lines. (AID 1963452; calls by dose curve); details: PEO1/OlaR viability, CellTiter-Glo luminescence, 96 h; for Z-AUC: stronger effect = lower value
In short: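 PEO1, PEO4 and PEO1/OlaR ovarian cancer cells, 600 per well, exposed 96 h at 37C to a dilution series. Viability read by CellTiter-Glo luminescence, normalized to DMSO and empty wells; activity summarized as Z-AUC.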

[17] = qHTS for identification of novel therapeutic agents for treatment of microphthalmiaassociated transcription factor (MiT) renal cell carcinoma (RCC) (AID 1963991; calls by dose curve;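 for z-score: curves scaled with 100% = DMSO viability and 0% = empty wells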); details: CellTiter-Glo, 48 h; for Potency: active = Z-AUC below -0.8 in all three lines; for z-score: stronger effect = lower value
In short: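 UOK109/UOK124/UOK145 (TFE3 fusions, three partners); 500 cells/well; MIPE v4.0, 1912 cpds, 11 conc.; 48 h, 37 C; CellTiter-Glo, 15 min RT; lum. Norm.: DMSO 100%, empty 0%.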

[18] = Quantitative High-Throughput drug screen in 47 multiple myeloma cell lines against the NCATS MIPE library collection: XG6_PLB cell viability assay (AID 1919865); note: nearly all actives have a fitted effect of over 40% in size
In short: as §1

[19] = Quantitative High-Throughput drug screen in 47 multiple myeloma cell lines against the NCATS MIPE library collection: XG1_PLB cell viability assay (AID 1919866); note: nearly all actives have a fitted effect of over 35% in size
In short: as §1

[20] = Quantitative High-Throughput drug screen in 47 multiple myeloma cell lines against the NCATS MIPE library collection: PE2_PLB cell viability assay (AID 1919869); note: nearly all actives have a fitted effect of over 35% in size
In short: as §1

[21] = measured here: PEO1 parental Z-AUC
[22] = TFE3-RCC UOK109 viability, measured here: UOK109 Z-AUC
[23] = TFE3-RCC viability, measured here: UOK124 Z-AUC
[24] = TFE3-RCC viability, measured here: UOK145 Z-AUC
Potency is the fitted concentration of half-maximal effect.

O=C(Cc1ccc(-c2ccc(OCCN3CCOCC3)cc2)cn1)NCc1ccccc1
inactive: Z-AUC [16] -0.749
-2.5: z-score [17, 23]
active: Potency [1] 0.0469 µM | Potency [2] 14.8 nM | Potency [3] 14.8 nM | Potency [4] 1 nM | Potency [5] 11.8 nM | Potency [6] 29.6 nM | Potency [7] 16.6 nM | Potency [8] 0.0935 µM | Potency [9] 26.4 nM | Potency [10] 33.2 nM | Potency [11] 0.0264 µM | Potency [12] 0.148 µM | Potency [13] 0.0372 µM | Potency [14] 10.5 nM | Potency [15] 14.8 nM | Potency ([17]; TFE3-RCC UOK109 viability) 148 nM
-0.848: Z-AUC [16, 21]
-1.63: Z-AUC ([16]; measured here: PEO4 Z-AUC)
-1.65: z-score [17, 22]
-1.24: z-score [17, 24]

O=C(Nc1cc(C(F)(F)F)cc(C(F)(F)F)c1)c1cc(Cl)ccc1O
-1.74: z-score [17, 22]
-1.08: z-score [17, 23]
-1.95: z-score [17, 24]
-1.29: Z-AUC [16, 21]
-1.54: Z-AUC ([16]; measured here: PEO4 Z-AUC)
active: Potency [1] 1.66 µM | Potency [2] 833 nM | Potency [3] 1480 nM | Potency [4] 1870 nM | Potency [5] 2350 nM | Potency [6] 833 nM | Potency [8] 1.48 µM | Potency [18] 935 nM | Potency [19] 935 nM | Potency [9] 526 nM | Potency [10] 743 nM | Potency [20] 590 nM | Potency [11] 1.32 µM | Potency [12] 0.662 µM | Potency [13] 1.32 µM | Potency [14] 332 nM | Potency [15] 833 nM | Potency [16] 977 nM | Potency ([17]; TFE3-RCC UOK109 viability) 1180 nM

c1nc2nc(Nc3ccc(N4CCOCC4)cc3)nc(NC3CCCCC3)c2[nH]1
active: Potency [1] 16.6 µM | Potency [2] 5260 nM | Potency [3] 5260 nM | Potency [4] 3320 nM | Potency [5] 18700 nM | Potency [6] 4690 nM | Potency [8] 16.6 µM | Potency [18] 2090 nM | Potency [19] 1480 nM | Potency [9] 3320 nM | Potency [10] 2640 nM | Potency [20] 3720 nM | Potency [11] 5.9 µM | Potency [12] 11.8 µM | Potency [13] 11.8 µM | Potency [14] 5260 nM | Potency [15] 4180 nM
inactive: Z-AUC [16] -0.117
-0.143: Z-AUC ([16]; measured here: PEO4 Z-AUC)
0.016: Z-AUC [16, 21]

CNC(=O)c1nn(C)c2c1C(C)(C)Cc1cnc(Nc3ccc(N4CCN(C)CC4)cc3)nc1-2
active: Potency [1] 4.18 µM | Potency [2] 662 nM | Potency [3] 1480 nM | Potency [4] 1320 nM | Potency [5] 1180 nM | Potency [6] 1660 nM | Potency [8] 0.935 µM | Potency [18] 2960 nM | Potency [19] 2640 nM | Potency [9] 743 nM | Potency [10] 8330 nM | Potency [20] 2640 nM | Potency [11] 2.09 µM | Potency [12] 1.48 µM | Potency [13] 13.2 µM | Potency [14] 1050 nM | Potency [15] 2960 nM | Potency [16] 549 nM
-1.22: Z-AUC [16, 21]
-1.37: Z-AUC ([16]; measured here: PEO4 Z-AUC)

CC1(C)OC2=C(C(=O)c3ccccc3C2=O)[C@H](NCc2ccccc2)[C@H]1O
active: Potency [1] 6.62 µM | Potency [2] 2090 nM | Potency [3] 4180 nM | Potency [4] 1320 nM | Potency [5] 3320 nM | Potency [6] 2350 nM | Potency [7] 7430 nM | Potency [8] 2.64 µM | Potency [18] 935 nM | Potency [9] 3320 nM | Potency [10] 2350 nM | Potency [20] 3320 nM | Potency [11] 2.35 µM | Potency [12] 8.33 µM | Potency [13] 8.33 µM | Potency [14] 3720 nM | Potency [15] 2960 nM

Nc1ccccc1NC(=O)c1ccc(CNc2nccc(-c3cccnc3)n2)cc1
inactive: Z-AUC [16] -0.45
-0.821: Z-AUC [16, 21]
-0.657: Z-AUC ([16]; measured here: PEO4 Z-AUC)
active: Potency [1] 2.96 µM | Potency [2] 1180 nM | Potency [3] 935 nM | Potency [4] 526 nM | Potency [5] 833 nM | Potency [6] 264 nM | Potency [7] 1660 nM | Potency [8] 1.66 µM | Potency [18] 2640 nM | Potency [19] 1180 nM | Potency [9] 469 nM | Potency [10] 833 nM | Potency [11] 2.35 µM | Potency [12] 2.64 µM | Potency [14] 662 nM | Potency [15] 833 nM

CC(C)c1cc(C(=O)N2Cc3ccc(CN4CCN(C)CC4)cc3C2)c(O)cc1O
active: Potency [1] 0.332 µM | Potency [2] 59 nM | Potency [3] 235 nM | Potency [4] 26.4 nM | Potency [5] 105 nM | Potency [6] 118 nM | Potency [7] 418 nM | Potency [8] 0.209 µM | Potency [18] 296 nM | Potency [19] 148 nM | Potency [9] 148 nM | Potency [10] 372 nM | Potency [20] 296 nM | Potency [11] 0.935 µM | Potency [12] 0.264 µM | Potency [13] 0.332 µM | Potency [14] 105 nM | Potency [15] 235 nM | Potency ([17]; TFE3-RCC UOK109 viability) 418 nM
-0.898: z-score [17, 23]
-0.923: z-score [17, 22]
-0.85: z-score [17, 24]

NC(=O)Nc1cc(-c2cccc(F)c2)sc1C(=O)N[C@H]1CCCNC1
-1.9: Z-AUC [16, 21]
-1.42: z-score [17, 22]
-1.69: z-score [17, 23]
-1.5: Z-AUC ([16]; measured here: PEO4 Z-AUC)
-1.85: z-score [17, 24]
active: Potency [1] 2.64 µM | Potency [2] 16.6 nM | Potency [3] 93.5 nM | Potency [4] 264 nM | Potency [5] 74.3 nM | Potency [6] 296 nM | Potency [8] 5.9 µM | Potency [18] 83.3 nM | Potency [19] 187 nM | Potency [9] 166 nM | Potency [10] 105 nM | Potency [20] 469 nM | Potency [11] 4.69 µM | Potency [13] 2.64 µM | Potency [14] 526 nM | Potency [15] 1870 nM | Potency [16] 110 nM | Potency ([17]; TFE3-RCC UOK109 viability) 935 nM
